Compound activity as filed in PubChem BioAssay.
Most compounds without a hit are left out; they make up all but 3.5% or so of the library.
TEAD-YAP block – TEAD-YAP interaction inhibition, primary screen, TEAD-YAP interaction inhibitor project, luminescence, HEK-TIYL cells; TEAD-Gal4/YAP UAS-luciferase luminescence; 640,000 compounds, 1.4% hits; inhibition, % at 9.12 µM; in the data active = inhibition above about 32%;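 note: 0% = median of test compound wells and 100% = reference inhibitor wells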
MITF inh – MITF inhibitors, primary screen, biochemical, AlphaScreen, human. Microphthalmia-associated transcription factor (Homo sapiens), O75030. AlphaScreen MITF homodimerization, bead proximity signal. 650,000 compounds, 0.91% hits. inhibition, % at 2.6 µM. AID 1259374, 2018; in the data active = inhibition above about 50%;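 note: 0% = vehicle wells with protein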
Target sequence (O75030 whole entry, looked up): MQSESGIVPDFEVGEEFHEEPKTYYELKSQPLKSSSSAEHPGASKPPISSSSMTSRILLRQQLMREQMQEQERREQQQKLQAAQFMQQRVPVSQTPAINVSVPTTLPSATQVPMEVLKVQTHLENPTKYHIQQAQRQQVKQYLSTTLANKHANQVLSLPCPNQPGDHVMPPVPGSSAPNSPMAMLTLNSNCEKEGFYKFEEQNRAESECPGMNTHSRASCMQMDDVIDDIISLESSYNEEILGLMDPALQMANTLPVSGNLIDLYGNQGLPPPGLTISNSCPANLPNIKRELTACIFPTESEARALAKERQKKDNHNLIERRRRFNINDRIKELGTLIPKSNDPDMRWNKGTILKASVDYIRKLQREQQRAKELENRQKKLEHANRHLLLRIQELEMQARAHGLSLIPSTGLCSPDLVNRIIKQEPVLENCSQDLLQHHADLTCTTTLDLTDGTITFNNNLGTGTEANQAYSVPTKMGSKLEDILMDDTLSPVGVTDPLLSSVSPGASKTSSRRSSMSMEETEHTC
GPR151 ag – activators of human GPR151, primary screen, cell-based, PathHunter beta-arrestin, luminescence; G-protein coupled receptor 151 (Homo sapiens), Q8TDV0; PathHunter beta-arrestin GPR151 cells; activation, % at 11.2 µM; 650,000 compounds, 1% hits; in the data active = activation above about 4.9%;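 note: 0% = median of compound wells and 100% = cells with positive control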
FBW7 activator – FBW7 E3 ligase activators, primary screen, biochemical, AlphaScreen, human; AID 1259310, 2017; normalized activity (activation), % at 26.1 µM; 650,000 compounds, 0.13% hits; AlphaScreen FBW7–phospho-cyclin E peptide binding, activator screen; F-box/WD repeat-containing protein 7 (Homo sapiens), Q969H0; in the data active = normalized activity above about 1.9%;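 note: purified mutant Fbw7 with reduced substrate affinity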
MITF inh conf – MITF inhibitors, retest of hits, confirmation, biochemical, AlphaScreen, triplicate; inhibition, % at 2.6 µM; AlphaScreen MITF homodimerization, biotin/His-MITF beads; shares compounds with MITF inh; 4,700 compounds, 16% hits;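 active = inhibition above a cutoff derived from the DMSO control wells, cut at about 28% in these data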;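 note: 0% = MITF dimer wells with DMSO only; inhibitors lower the bead chemiluminescence by keeping MITF from dimerizing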
AS interf DR – AlphaScreen optical interference compounds, dose response, counter-screen, biochemical, HTS; IC50, µM; shares compounds with MITF inh; 480 compounds, 6% hits; AlphaScreen optical interference counterscreen, cell-free; call rule not given here
AlphaScreen intf2 – AlphaScreen optical interference compounds, counter-screen for MITF inhibitor project, biochemical, triplicate; LysRS AlphaScreen counterscreen, signal interference; inhibition, % at 2.6 µM; 4,700 compounds, 7.6% hits; shares compounds with MITF inh;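 active = inhibition above a cutoff derived from the DMSO control wells, cut at about 30% in these data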
An asterisk follows results filed as active; · = no result shown.

SMILES | TEAD-YAP block | MITF inh | GPR151 ag | FBW7 activator | MITF inh conf | AlphaScreen intf2 | others
Clc1ccc(OCCCCn2ccnc2)cc1Cl | -1 | 55* | -2 | 0 | 13 | 17
CN1CCN(Cc2c3ccccc3cc3ccccc23)CC1 | 2 | 76* | -1 | 0 | 20 | 23
O=C(c1cccc([N+](=O)[O-])c1)N1CCN(C(=O)N2CCCCC2)CC1 | -5 | -7 | 1 | 0 | · | ·
CSCCNC(=O)CC1C(=O)NCCN1Cc1cccs1 (stereo not given) | -2 | -2 | -1 | 0 | · | ·
COc1ccc(NC(=O)CN2C(=O)C(C)Oc3ccc(C)cc32)cc1 (stereo not given) | 5 | 23 | -1 | 0 | · | ·
O=C1N[C@@H](CSCc2ccccc2)C(=O)N2CCN(C(=O)NC3CCCCC3)C[C@H]12 | 9 | 65* | 4 | 0 | 72* | -4 | AS interf DR=>6.5
O=c1c2ccccc2c2cc3nc4ccccc4c(=O)n3c3cccc1c23 | -1 | 2 | 2 | 0 | · | ·
Clc1ccc2nc(-c3ccc(Br)cc3)cn2c1 | -78 | -13 | 0 | 0 | · | ·
CCOC(=O)c1ccc(OCC(O)CN2CCCC2)cc1 (stereo not given) | -3 | 52* | 4 | 0 | 10 | 8
O=C(c1cc(-c2ccccc2)on1)N1CCCCCC1 | -67 | 23 | -1 | 1 | · | ·
Fc1cccc(CN2CCN(CC3CC=CCC3)CC2)c1 (stereo not given) | -4 | 83* | 3 | 0 | -1 | -3
CC(=O)c1cccc(NC(=O)Cn2ccc([N+](=O)[O-])n2)c1 | 9 | 14 | 0 | 0 | · | ·
Cn1c(C(=O)NCCCN2CCCC2)cc2sccc21 | -2 | -10 | 0 | 0 | · | ·
CC1CCCN(C(=O)C2CCN(Cc3cccc(Cl)c3)CC2)C1 (stereo not given) | 7 | 57* | 2 | 1 | -1 | -5
Cn1c(C(=O)NCC2CCCO2)cc2sccc21 (stereo not given) | -9 | -3 | -1 | 0 | · | ·
CCOC(=O)C1=C(C)C(c2cccc([N+](=O)[O-])c2)NC(=O)N1C (stereo not given) | 4 | -1 | 2 | 0 | · | ·
COc1ccc(CCNc2nc(Nc3cnccn3)nc3c2ncn3C2CCCCC2)cc1 | 14 | -8 | -1 | 0 | · | ·
COc1ccc(OC)c(CN(CCCN(C)C)CCCN(C)C)c1 | -7 | 59* | 0 | 0 | -11 | -6
CN(C)CCN(C)Cc1ccc(O)c([N+](=O)[O-])c1 | -17 | 8 | 1 | 0 | · | ·
COc1ccc(F)c(CN2CCC(n3nccc3NC(=O)C3CCCC3)CC2)c1 | 2 | -3 | 0 | 0 | · | ·
COc1ccc(C)cc1NS(=O)(=O)c1ccc2c(c1)CCC(=O)N2 | 3 | 73* | -1 | 0 | 62* | -3 | AS interf DR=>6.5
CN(Cc1ccccc1)C1CCN(Cc2ccncc2)CC1 | 4 | 81* | -1 | 0 | 3 | 6
O=C(Nc1ccc(-c2nc3ccc(NC(=O)c4ccccc4)cc3[nH]2)cc1)c1ccccc1 | -43 | 6 | 1 | 0 | · | ·
O=C(CCS(=O)(=O)c1ccc2c(c1)SCC(=O)N2)NCCc1ccccc1 | 0 | 2 | 2 | 0 | · | ·
O=C1C2C3c4ccccc4C(c4ccccc43)C2C(=O)N1Nc1ccccc1 (stereo not given) | 6 | 6 | 1 | 1 | · | ·
SMILES | TEAD-YAP block | MITF inh | GPR151 ag | FBW7 activator | MITF inh conf | AlphaScreen intf2 | others
CCOc1ccccc1NC(=O)C(=O)NCCc1ccc(F)cc1 | 11 | -15 | 0 | 0 | · | ·
COc1ccc(S(=O)(=O)Nc2ccc(NC(C)=O)cc2)cc1Cl | 1 | -5 | 0 | 0 | · | ·
CCN1CCN(CCOc2ccc3ccccc3c2Br)CC1 | -2 | 60* | 1 | 0 | 14 | 13
COc1ccc(OC)c(CN2CCN(S(C)(=O)=O)CC2)c1 | 12 | 60* | -1 | 0 | 11 | 11
CC(C)NC(=O)C1CCN(Cc2cccc(Cl)c2Cl)CC1 | 7 | 54* | 1 | 0 | -21 | -1
CCOCCCNC(=O)Nc1nnc(N(C)Cc2ccccc2)s1 | -5 | -4 | 3 | 0 | · | ·
O=C1N[C@H](Cc2ccc(O)cc2)C(=O)N2CCN(C(=O)NCc3ccccc3)C[C@H]12 | -10 | 75* | -1 | 0 | 72* | -11 | AS interf DR=>6.5
CCOC(=O)c1cc(S(=O)(=O)Nc2ccc(F)c(Cl)c2)cn1C | 4 | 1 | 0 | 0 | · | ·
CN1CCN(CC(=O)Nc2ccc(N3CCCCCC3)cc2)CC1 | -3 | 55* | 0 | 0 | -13 | 37*
COc1ccc(NC(=O)Cn2nnc(-c3ccccc3N)n2)cc1OC | 10 | 58* | 0 | 0 | 7 | 13
COC(=O)CC[C@H]1CN(Cc2cc(OC)ccc2O)CC[C@H]1N1CCOCC1 | 0 | -2 | -1 | 0 | · | ·
Nc1nc(-c2cccnc2)nn1C(=O)c1ccc([N+](=O)[O-])cc1 | 6 | 55* | -2 | 0 | 12 | 17
Cc1ccccc1CNC(=O)Cn1ncc2ccc(Cl)cc21 | -16 | -7 | -2 | 0 | · | ·
COc1ccccc1CN1C[C@@H]2C[C@@H](c3ccc(O)c(Cl)c3)N3CCC[C@@]23C1=O | 5 | 4 | 0 | 0 | · | ·
CS(=O)(=O)Nc1ccc(-c2cnc3cccc(N(C(=O)c4ccccn4)C(=O)c4ccccn4)c3c2)cc1 | -14 | 66* | 0 | -1 | 36* | 54*
C=CCc1cccc(OC)c1OCCOCCn1ccnc1 | -7 | 54* | 0 | 0 | -1 | 7
O=C(Cn1c(-c2ccccc2)noc1=O)Nc1ccc(N2CCCCCC2)cc1 | 13 | 54* | 1 | -1 | 15 | 17
COc1ccccc1NC(=S)N(CCN(C)C)C(C)c1ccccn1 (stereo not given) | 0 | 66* | 0 | 0 | -50 | 100*
COc1ccc(/C=c2\sc3nc(=O)c(Cc4ccccc4)nn3c2=O)cc1 | 2 | -2 | 3 | 1 | · | ·
CN1CCN(CC(=O)Nc2ccccc2N2CCCCCC2)CC1 | -4 | 62* | 2 | 0 | 8 | 16
Cc1ccc(C2NS(=O)(=O)N=C2N)cc1 (stereo not given) | 5 | 52* | 1 | 0 | 10 | 15
COc1ccc(/C=N/n2cnnc2)cc1COc1ccccc1F | 12 | 11 | 0 | 0 | · | ·
CCSc1ccc(-c2ccccn2)nn1 | -38 | 82* | -3 | 0 | 76* | 97*
